For 39 compounds, growth results are on record in PubChem BioAssay (NCI).

About 83,000 compounds went through this panel and 20% of them were active in at least one assay; those are over-represented in the sample as a whole.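 Method: cells in 96-well plates; compound added at one concentration; 48 h incubation; percent growth measured; values under 10 scored active.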 Values without a mark were called inactive. Calls of active or inactive are those of the source.

The test system of one assay is MDA-MB-231 breast. Nature of the assay: NCI-60 one-dose screen, 48 h (100 = growth as untreated, 0 = no growth, -100 = all killed). The following applies: 10 µM unless noted.
Turning to `O=C(CCCCC(=O)N/N=C\c1ccccc1O)N/N=C\c1ccccc1O`, the growth is 50%.
As for `COc1cc(-c2nc(C(=O)NCC(=O)NO)nn2-c2ccc(Cl)cc2)cc(OC)c1OC`, the growth is 101%.
Regarding `O=c1ccccc(-c2ccc(Br)cc2)c1O`, the growth was 32.9%.
For `Cc1cc2nc(NC(=O)CN3CCN(CCN4C(=O)c5cccc6cccc(c56)C4=O)CC3)sc2cc1C`, the growth is 92.4%.
With `COc1cc(C(=O)/C=C/c2cccnc2Nc2ccc(Cl)cc2)cc(OC)c1OC`, the growth is -50.7% (active).
Take `COc1ccc(-c2nnc(SCC(=O)c3ccc(Cl)cc3)o2)cc1`: the growth is 98.7%.
Consider `COc1cc(/C=C/C(=O)Nc2cccnc2Nc2ccc(F)cc2)cc(OC)c1OC`, for which the growth was 93.5%.
On to `O=C1/C(=C/c2ccccc2O)N=C2SCCCN12`, for which the growth was 78.8%.
On to `CC(C)(CCCN=C(N)Nc1ccc(Cl)cc1)c1ccc(F)cc1`, for which the growth was 41%.
As for `CCCCC[C@H]1C/C=C2/C(=O)C=C[C@@H]2C/C=C\CCCC(=O)O1`, the growth is 7.59% (active).
With `COc1ccc2c(c1)C(=O)/C(=C/c1ccccn1)CC2`, the growth was 69.4%.
On the same count and under the same terms, the value for `C=C1C(=O)O[C@H]2[C@H]1CC/C(COC(=O)NCCc1ccc(OC)c(OC)c1)=C\CC[C@@]1(C)O[C@@H]21` was 58%; that for `COc1cc(-c2nn(-c3ccc(Br)cc3)cc2C(=O)O)ccc1O` was 126%; that for `CCCCCC(=O)Oc1ccc(/C(=C(\C)c2ccc(OC)cc2)c2ccc(OCCN3CCCCC3)cc2)cc1` was 66.1%.
As for `COC(=O)[C@@H]1CCCN1C(=O)[C@@H]1CCCN1C(=O)[C@H](Cc1ccccc1)NC(=S)Nc1cc(C(F)(F)F)cc(C(F)(F)F)c1`, the growth was 62.8%.
In the case of `CCOc1ccc(C(C)=O)cc1NC(=O)c1cccc(-c2nnn(CC)n2)c1`, the growth is 47.9%.
In the case of `O=[N+]([O-])c1ccccc1/C=N\NC(=S)N/N=C/c1ccccc1[N+](=O)[O-]`, the growth was 83%.
Still for that read-out and setting: the value for `O=[N+]([O-])c1ccc2c(c1)Cc1cc(F)ccc1-2` was 112%; that for `CC(=O)OC[C@H]1O[C@H](OC(C)=O)[C@H](NC(=O)/C=C/CCl)[C@@H](OC(C)=O)[C@@H]1OC(C)=O` was 46.3%; that for `CCC#CC[C@H](O)C/C=C1/C(=O)C=C[C@@H]1C/C=C\CCCC(=O)OC` was 12.7%.
As for `CC/C=C\C[C@H](O)C/C=C1/C(=O)C=C[C@@]1(C)C/C=C\CCCC(=O)OC`, the growth was 104%.
In the case of `CC[N+](CC)=c1sc2c(s1)C(c1ccc(Cl)cc1)Oc1ccc(Cl)cc1-2` (stereo not drawn), the growth was -38% (active).
The same measure, in the same setting: the value for `COc1cccc(-c2nc(SCC(=O)Nc3ccc(C(=O)/C=C/c4ccc(OC)c(OC)c4)cc3)[nH]c(=O)c2C#N)c1` was 67.6%.
In the case of `COc1ccc(CN2c3ccccc3Oc3ccccc32)cc1O`, the growth was 56.6%.
Turning to `C=C1C(=O)O[C@H]2[C@H]1CC/C(C=Nc1ccc(C(F)(F)F)cc1N)=C\CC[C@@]1(C)O[C@@H]21`, the growth was -26.4% (active).
With `COc1ccc2c(c1)C(=O)/C(=C/c1cccnc1)CC2`, the growth is 87.7%.
Same read-out and setting: the value for `Clc1ccc2c(NCCCCNc3nc(N4CCOCC4)nc4ccccc34)ccnc2c1` was -58.3% (active); that for `COc1ccccc1Nc1nc(-c2cc3cccc(C(F)(F)F)c3oc2=O)cs1` was 19.1%.
For the compound `CCc1c(Nc2ccccc2C)nc(N)[nH]c1=O`, the growth was 114%.
For the compound `O=c1oc2c(C(F)(F)F)cccc2cc1-c1csc(Nc2ccc(OCCF)cc2)n1`, the growth was 9.58% (active).
On the same count and under the same terms, in the case of `COc1ccc(CN2c3ccccc3Sc3ccccc32)c(C(F)(F)F)c1` it was 40.6%; in that of `COc1cc2c(cc1O)CC[C@@H]1[C@@H]2CC[C@]2(C)[C@@H](OCCN(C)C)CC[C@@H]12`, 16.2%.
On the same count and under the same terms, the value for `CCNc1ncnc2c1cnn2C1CCCO1` (stereo not drawn) was 110%; that for `NC(=NCCCC1(c2ccccc2)CCCC1)Nc1ccc(Cl)cc1` was 1.92% (active); that for `CCOc1ccc(-n2nc(C(=O)Nc3cc(OC)c(OC)c(OC)c3)nc2-c2cc(OC)c(OC)c(OC)c2)cc1` was 50.5%.
The same measure, in the same setting: the value for `COc1ccc(CN2c3ccccc3Sc3ccccc32)cc1O` was 41.2%; that for `NCCNc1nc(Nc2ccc(-c3nc4ccccc4[nH]3)cc2)c2cn[nH]c2n1` was 18.8%.
Turning to `COc1cccc2c1C(=O)c1c(O)c3c(c(O)c1C2=O)C[C@](O)(C(=O)CO)C[C@H]3O[C@@H]1C[C@@H](NC(=O)CCCCCN(C)C2(c3ccc(F)cc3)CC3CCC2C3)[C@H](O)[C@@H](C)O1` (stereo partly drawn), the growth is -77.1% (active).
As to `CC(O)CN(CC(C)O)c1ccc2c(c1)Cc1cc([N+](=O)[O-])ccc1-2` (stereo not drawn), the growth was 99.6%.

In a further assay the test system is RXF 393 renal. The description is as above. The following applies: 10 µM unless noted.
Regarding `O=C(CCCCC(=O)N/N=C\c1ccccc1O)N/N=C\c1ccccc1O`, the growth is 43.4%.
For `COc1cc(-c2nc(C(=O)NCC(=O)NO)nn2-c2ccc(Cl)cc2)cc(OC)c1OC`, the growth was 107%.
As to `O=c1ccccc(-c2ccc(Br)cc2)c1O`, the growth was 46.2%.
For `Cc1cc2nc(NC(=O)CN3CCN(CCN4C(=O)c5cccc6cccc(c56)C4=O)CC3)sc2cc1C`, the growth is 87.5%.
Regarding `COc1cc(C(=O)/C=C/c2cccnc2Nc2ccc(Cl)cc2)cc(OC)c1OC`, the growth was -85.7% (active).
Turning to `COc1ccc(-c2nnc(SCC(=O)c3ccc(Cl)cc3)o2)cc1`, the growth is 113%.
With `COc1cc(/C=C/C(=O)Nc2cccnc2Nc2ccc(F)cc2)cc(OC)c1OC`, the growth was 108%.
As for `O=C1/C(=C/c2ccccc2O)N=C2SCCCN12`, the growth is 112%.
Regarding `CC(C)(CCCN=C(N)Nc1ccc(Cl)cc1)c1ccc(F)cc1`, the growth is 88.7%.
With `CCCCC[C@H]1C/C=C2/C(=O)C=C[C@@H]2C/C=C\CCCC(=O)O1`, the growth is -89.9% (active).
Take `COc1ccc2c(c1)C(=O)/C(=C/c1ccccn1)CC2`: the growth was 83%.
For `C=C1C(=O)O[C@H]2[C@H]1CC/C(COC(=O)NCCc1ccc(OC)c(OC)c1)=C\CC[C@@]1(C)O[C@@H]21`, the growth was 34.7%.
Turning to `COc1cc(-c2nn(-c3ccc(Br)cc3)cc2C(=O)O)ccc1O`, the growth was 109%.
As to `CCCCCC(=O)Oc1ccc(/C(=C(\C)c2ccc(OC)cc2)c2ccc(OCCN3CCCCC3)cc2)cc1`, the growth was 70.2%.
Turning to `COC(=O)[C@@H]1CCCN1C(=O)[C@@H]1CCCN1C(=O)[C@H](Cc1ccccc1)NC(=S)Nc1cc(C(F)(F)F)cc(C(F)(F)F)c1`, the growth is 83.8%.
Consider `CCOc1ccc(C(C)=O)cc1NC(=O)c1cccc(-c2nnn(CC)n2)c1`, for which the growth is -1.89% (active).
Consider `O=[N+]([O-])c1ccccc1/C=N\NC(=S)N/N=C/c1ccccc1[N+](=O)[O-]`, for which the growth was 76.3%.
On to `O=[N+]([O-])c1ccc2c(c1)Cc1cc(F)ccc1-2`, for which the growth is 103%.
As to `CC(=O)OC[C@H]1O[C@H](OC(C)=O)[C@H](NC(=O)/C=C/CCl)[C@@H](OC(C)=O)[C@@H]1OC(C)=O`, the growth was 75.2%.
As for `CCC#CC[C@H](O)C/C=C1/C(=O)C=C[C@@H]1C/C=C\CCCC(=O)OC`, the growth was -74.1% (active).
With `CC/C=C\C[C@H](O)C/C=C1/C(=O)C=C[C@@]1(C)C/C=C\CCCC(=O)OC`, the growth is 115%.
The same measure, in the same setting: in the case of `CC[N+](CC)=c1sc2c(s1)C(c1ccc(Cl)cc1)Oc1ccc(Cl)cc1-2` (stereo not drawn) it was 10.7%; in that of `COc1cccc(-c2nc(SCC(=O)Nc3ccc(C(=O)/C=C/c4ccc(OC)c(OC)c4)cc3)[nH]c(=O)c2C#N)c1`, 85.2%.
On the same count and under the same terms, the value for `COc1ccc(CN2c3ccccc3Oc3ccccc32)cc1O` was 50.1%.
Turning to `C=C1C(=O)O[C@H]2[C@H]1CC/C(C=Nc1ccc(C(F)(F)F)cc1N)=C\CC[C@@]1(C)O[C@@H]21`, the growth was -35.5% (active).
Regarding `COc1ccc2c(c1)C(=O)/C(=C/c1cccnc1)CC2`, the growth is 109%.
As for `Clc1ccc2c(NCCCCNc3nc(N4CCOCC4)nc4ccccc34)ccnc2c1`, the growth was 86.3%.
Consider `COc1ccccc1Nc1nc(-c2cc3cccc(C(F)(F)F)c3oc2=O)cs1`, for which the growth was 26.7%.
Take `CCc1c(Nc2ccccc2C)nc(N)[nH]c1=O`: the growth is 112%.
Same read-out and setting: in the case of `O=c1oc2c(C(F)(F)F)cccc2cc1-c1csc(Nc2ccc(OCCF)cc2)n1` it was 22.5%; in that of `COc1ccc(CN2c3ccccc3Sc3ccccc32)c(C(F)(F)F)c1`, -9.74% (active).
Same read-out and setting: the value for `COc1cc2c(cc1O)CC[C@@H]1[C@@H]2CC[C@]2(C)[C@@H](OCCN(C)C)CC[C@@H]12` was 52.4%.
As for `CCNc1ncnc2c1cnn2C1CCCO1` (stereo not drawn), the growth was 105%.
Take `NC(=NCCCC1(c2ccccc2)CCCC1)Nc1ccc(Cl)cc1`: the growth is 51.7%.
Still for that read-out and setting: in the case of `CCOc1ccc(-n2nc(C(=O)Nc3cc(OC)c(OC)c(OC)c3)nc2-c2cc(OC)c(OC)c(OC)c2)cc1` it was 83.8%; in that of `COc1ccc(CN2c3ccccc3Sc3ccccc32)cc1O`, -9.86% (active); in that of `NCCNc1nc(Nc2ccc(-c3nc4ccccc4[nH]3)cc2)c2cn[nH]c2n1`, 43%.
In the case of `COc1cccc2c1C(=O)c1c(O)c3c(c(O)c1C2=O)C[C@](O)(C(=O)CO)C[C@H]3O[C@@H]1C[C@@H](NC(=O)CCCCCN(C)C2(c3ccc(F)cc3)CC3CCC2C3)[C@H](O)[C@@H](C)O1` (stereo partly drawn), the growth was 31.6%.
With `CC(O)CN(CC(C)O)c1ccc2c(c1)Cc1cc([N+](=O)[O-])ccc1-2` (stereo not drawn), the growth is 105%.
